Records with an inconclusive call do not appear. Entries that show only a call come without a potency. Unmarked numbers belong to inactive results. The source made the active and inactive calls. Calls follow the shape of the dose curve; as a rule, active = well fitted inhibition curve with a large enough effect; inconclusive = small, poorly fitted or top-dose-only effect; inactive = flat fitted curve, though single readings scatter.

Calcium and integrin-binding protein 1 (Homo sapiens), sequence (Q99828 whole entry, looked up): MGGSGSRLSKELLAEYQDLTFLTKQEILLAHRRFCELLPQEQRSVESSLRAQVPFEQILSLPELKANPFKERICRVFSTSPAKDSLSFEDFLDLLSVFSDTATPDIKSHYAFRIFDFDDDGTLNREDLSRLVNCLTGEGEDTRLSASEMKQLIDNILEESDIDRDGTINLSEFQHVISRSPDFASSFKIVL

The assay has as its target Calcium and integrin-binding protein 1 (Homo sapiens) (UniProt Q99828). Briefly: Primary qHTS for Identification of Calcium Integrin Binding Protein 1 (CIB1) Competitor (AID 1508620).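 Also: GST tagged CIB1 binding a fluorescein labelled alphaIIb integrin peptide tracer; top concentration of the series differs between compounds.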 The conditions noted are these: CIB1-GST / FITC-alphaIIb peptide fluorescence polarization; series mostly up to 114 µM. The procedure, abridged: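 Fluorescence polarization competition: CIB1-GST (1 uM final) preincubated with compound 15 min at room temperature, then FITC-labeled alphaIIb peptide (100 nM final) added for another 15 min. Polarization read at Ex 480/Em 540.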
For orientation: In qHTS, concentration-response curves come from the screen itself.
On to `O=C(Nc1ccc(S(=O)(=O)Nc2ccccc2Cl)c(Cl)c1)c1ccccn1`, for which the Potency result is “inactive”. Still for that read-out and setting: to `C=C1C(O)C[C@@H]2C(C(=O)O)=CO[C@@H](O[C@@H]3O[C@H](CO)[C@@H](O)[C@H](O)[C@H]3OC(=O)c3ccc(O)cc3)[C@H]12` (stereo partly drawn) belongs “inactive”. On the same count and under the same terms, to `CC(C)=CCC/C(C)=C/CO[C@@H]1O[C@H](CO)[C@@H](O)[C@H](O)[C@H]1O` belongs “inactive”. Consider `Oc1ccc(CNc2ccccc2F)c2cccnc12`, for which the Potency result was “inactive”. As for `C[C@@H]1O[C@@H](O[C@H]2[C@H](O[C@H]3[C@H](O)[C@@H](C(=O)O)O[C@@H](O[C@H]4CC[C@@]5(C)C(CC[C@]6(C)C5CC[C@]57OC[C@@]8(CCC(C)(C)CC85)[C@H](O)C[C@]76C)C4(C)C)[C@@H]3O[C@@H]3O[C@H](CO)[C@@H](O[C@@H]4OC[C@@H](O)[C@H](O)[C@H]4O)[C@H](O)[C@H]3O)O[C@H](CO)[C@H](O)[C@@H]2O)[C@H](O)[C@H](O)[C@H]1O` (stereo partly drawn), the activity change, negative = inhibition was 2.06% [at 12.4 µM].

Regarding `C[C@@H]1O[C@@H](O[C@H]2[C@H](O)[C@@H](O)[C@H](OC3CCC4(C)C5CCC(C)(C(CO)OC6OC(CO)C(O)C(O)C6O)CC5=CCC4C3(C)C)O[C@@H]2CO)[C@H](O)[C@H](O)[C@H]1O` (stereo partly drawn), the Potency entry is “inactive”. On the same count and under the same terms, the entry for `CC(=O)C=C=C1C(C)(C)CC(O[C@@H]2O[C@H](CO)[C@@H](O)[C@H](O)[C@H]2O)CC1(C)O` (stereo partly drawn) is “inactive”; for `CC12CCC(C(OC3OC(COC4OCC(O)(CO)C4O)C(O)C(O)C3O)C1)C(C)(C)O2` (stereo not drawn) it is “inactive”; for `CC(C)=CCC/C(C)=C/CCC1(C)Oc2c(c(O)cc3c2CN(C(CCC(=O)O)C(=O)O)C3=O)CC1O` (stereo not drawn) it is “inactive”.

Consider `CC1OC(OC2C(C)OC(OC3C(OC(=O)C45CCC(C)(C)CC4C4=CCC6C7(C)CCC(OC8OC(C(=O)O)C(O)C(O)C8OC8OC(CO)C(O)C(OC9OC(C)C(O)C(O)C9O)C8O)C(C)(CO)C7CCC6(C)C4(C)CC5)OC(CO)C(O)C3O)C(O)C2O)C(O)C(O)C1O` (stereo not drawn), for which the activity change, negative = inhibition is -1.29% [at 12.4 µM]. On to `CS(=O)(=O)NCC1CCC(Nc2nc3c(s2)CCSc2ccccc2-3)CC1` (stereo not drawn), for which the Potency entry is “inactive”. Still for that read-out and setting: to `CC(C)(O)c1ccc2c(c1)C(O)C[C@H]1[C@](C)(C(=O)O)CCC[C@]21C` (stereo partly drawn) belongs “inactive”. On the same count and under the same terms, to `COc1cc2c(cc1OC)[C@@H]1[C@H](O)[C@@H](OC)C=C3CCN(C2)[C@H]31` belongs “inactive”; to `Cc1ccc(F)cc1C(=O)Nc1ccc(C(=O)N2Cc3cccn3Cc3ccccc32)c(Cl)c1`, “inactive”. Still for that read-out and setting: to `C=C1CCC2C(C)(C)C(O)CCC2(C)C1CCC(C)CCO` (stereo not drawn) belongs “inactive”. Take `C=CC1(C)CC(OC(=O)/C(C)=C\COC(C)=O)C(C(=C)C(=O)O)C(O)C1C(=C)CO` (stereo not drawn): the Potency result is “inactive”. The same measure, in the same setting: to `C=C1CCC[C@]2(C)CC[C@@H](C(=C)C(=O)O)[C@H](O)[C@@H]12` belongs “inactive”.

Turning to `C=CC(=O)Nc1cc(Nc2ncc(Cl)c(-c3c[nH]c4ccccc34)n2)c(OC)cc1N(C)CCN(C)C`, the Potency entry is “inactive”. On the same count and under the same terms, to `OC[C@H]1O[C@@H](O[C@H]2[C@H](OCc3ccccc3)O[C@H](CO[C@@H]3OC[C@@H](O)[C@H](O)[C@H]3O)[C@@H](O)[C@@H]2O)[C@H](O)[C@@H](O)[C@@H]1O` belongs “inactive”; to `CC(C)C(C(=O)N(C)C(C)C(N)=O)N(C)C(=O)C1CCCN1C(=O)/C=C/C=C/C(O)C(C)O` (stereo not drawn), “inactive”. The same measure, in the same setting: to `CN(C)C(=O)NC1CCC(CCN2CCN(c3cccc(Cl)c3Cl)CC2)CC1` (stereo not drawn) belongs “inactive”; to `CN1CCC(Nc2nc(Nc3ccc(Oc4ccccc4)cc3)c3c(=O)[nH]cc(Br)c3n2)CC1`, “inactive”; to `C/C=C/C(O)C1OC(=O)CC1Nc1ccc(C(=O)O)cc1` (stereo not drawn), “inactive”. Same read-out and setting: to `CC1OC(OC2C(O)C(OC3CCC4(C)C(CCC5(C)C4CC=C4C6CC(C)(COC7OC(CO)C(O)C(O)C7O)CC(O)C6(C)CCC45C)C3(C)C)OC(C(=O)O)C2O)C(O)C(O)C1OC1OCC(O)C(O)C1O` (stereo not drawn) belongs “inactive”; to `O=C(COc1cccc2c(=O)[nH]ccc12)c1ccccc1`, “inactive”; to `C/C1=C\CCC2=C[C@@H](OC2=O)c2c(C)coc2C1`, “inactive”. For `CC(=O)c1c(O)cc(O[C@@H]2O[C@H](CO)[C@@H](O)[C@H](O)[C@H]2O)cc1O`, the Potency entry is “inactive”. Turning to `NC(=O)c1csc(C2OC(CO)C(O)C2O)n1` (stereo not drawn), the Potency result is “inactive”.
